What was measured:
Experiment in all cases: thermal shift delta Tm vs DMSO control; higher = stronger stabilization (binding)
Conditions in all cases: 12.5 µM; protein concentration 2 µM
LOC_OS02G45750-cb003 = system: LOC_OS02G45750-cb003
Outline: (§1)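 Heating from 25°C to 95°C at 0.05°C/s, fluorescence was recorded for 19.5 μl wells of 2 μM E. coli-expressed, purified rice kinase domain in 100 mM potassium phosphate pH 7.5, 150 mM NaCl, 10% glycerol and 5 × SYPRO Orange with compound in DMSO. Boltzmann fits gave melting temperatures for this differential scanning fluorimetry assay. The shift reported is the mean of three replicates against the DMSO-only protein.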

LOC_OS02G54510-cb004 = system: LOC_OS02G54510-cb004
Outline: as §1

LOC_OS03G04050-cb001 = system: LOC_OS03G04050-cb001
Outline: as §1

LOC_OS03G12390-cb001 = system: LOC_OS03G12390-cb001
Outline: as §1

LOC_OS03G27990-cb004 = system: LOC_OS03G27990-cb004
Outline: as §1

LOC_OS03G50450-cb001 = system: LOC_OS03G50450-cb001
Outline: as §1

LOC_OS03G50810-cb003 = system: LOC_OS03G50810-cb003
Outline: as §1

LOC_OS04G35114-cb001 = system: LOC_OS04G35114-cb001
Outline: as §1

LOC_OS04G38480-cb003 = system: T1, LOC_OS04G38480-cb003
T1 sequence (whole entry): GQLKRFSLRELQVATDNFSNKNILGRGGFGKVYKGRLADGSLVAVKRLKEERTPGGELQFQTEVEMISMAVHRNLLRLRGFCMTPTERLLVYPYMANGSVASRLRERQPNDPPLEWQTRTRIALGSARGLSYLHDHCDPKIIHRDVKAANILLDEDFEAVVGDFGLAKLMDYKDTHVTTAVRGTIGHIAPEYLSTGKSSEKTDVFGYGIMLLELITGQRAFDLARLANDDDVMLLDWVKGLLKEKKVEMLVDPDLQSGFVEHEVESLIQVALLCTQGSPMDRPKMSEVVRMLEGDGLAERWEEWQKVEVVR
Outline: as §1

LOC_OS04G41100-cb001 = system: T2, LOC_OS04G41100-cb001
T2 sequence (whole entry): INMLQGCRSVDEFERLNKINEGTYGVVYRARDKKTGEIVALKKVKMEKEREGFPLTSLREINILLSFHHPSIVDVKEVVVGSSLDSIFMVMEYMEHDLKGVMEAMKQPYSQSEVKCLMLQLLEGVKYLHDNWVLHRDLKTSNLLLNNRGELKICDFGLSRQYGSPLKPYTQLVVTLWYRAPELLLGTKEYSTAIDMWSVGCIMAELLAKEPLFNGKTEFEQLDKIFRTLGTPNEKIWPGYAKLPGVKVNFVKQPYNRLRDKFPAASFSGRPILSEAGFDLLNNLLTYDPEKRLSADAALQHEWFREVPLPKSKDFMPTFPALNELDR
Outline: as §1

LOC_OS04G57630-cb004 = system: LOC_OS04G57630-cb004
Outline: as §1

LOC_OS05G07850-cb002 = system: LOC_OS05G07850-cb002
Outline: as §1

LOC_OS05G16824-cb004 = system: LOC_OS05G16824-cb004
Outline: as §1

LOC_OS05G28520-cb001 = system: LOC_OS05G28520-cb001
Outline: as §1

LOC_OS05G30820-cb001 = system: LOC_OS05G30820-cb001
Outline: as §1

LOC_OS05G43570-cb004 = system: LOC_OS05G43570-cb004
Outline: as §1

LOC_OS06G16330-cb003 = system: LOC_OS06G16330-cb003
Sequence of LOC_OS06G16330-cb003 (as listed by the source): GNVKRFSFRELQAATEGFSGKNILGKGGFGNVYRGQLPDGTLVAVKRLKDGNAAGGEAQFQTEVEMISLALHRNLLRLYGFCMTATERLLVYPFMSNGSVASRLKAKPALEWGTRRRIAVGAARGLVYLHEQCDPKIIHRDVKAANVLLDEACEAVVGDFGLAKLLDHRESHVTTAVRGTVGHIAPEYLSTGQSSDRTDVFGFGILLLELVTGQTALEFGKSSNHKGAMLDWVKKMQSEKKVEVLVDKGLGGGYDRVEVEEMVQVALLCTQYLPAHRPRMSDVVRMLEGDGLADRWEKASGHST
Outline: as §1

LOC_OS06G22820-cb001 = system: T3, LOC_OS06G22820-cb001
T3 sequence (whole entry): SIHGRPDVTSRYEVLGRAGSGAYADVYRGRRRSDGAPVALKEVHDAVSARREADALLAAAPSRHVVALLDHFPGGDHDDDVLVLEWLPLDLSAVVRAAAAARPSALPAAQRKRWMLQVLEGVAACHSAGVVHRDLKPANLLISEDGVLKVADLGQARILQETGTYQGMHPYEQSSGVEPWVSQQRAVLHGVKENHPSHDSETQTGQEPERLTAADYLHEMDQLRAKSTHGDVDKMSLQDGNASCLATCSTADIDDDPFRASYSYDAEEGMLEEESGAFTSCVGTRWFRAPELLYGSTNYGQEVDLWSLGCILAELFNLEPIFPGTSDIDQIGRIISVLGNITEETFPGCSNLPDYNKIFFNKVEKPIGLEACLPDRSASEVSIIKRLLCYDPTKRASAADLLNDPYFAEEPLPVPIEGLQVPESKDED
Outline: as §1

LOC_OS07G06570-cb004 = system: LOC_OS07G06570-cb004
Outline: as §1

LOC_OS07G07230-cb001 = system: LOC_OS07G07230-cb001
Outline: as §1
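Also: purified Escherichia coli-expressed rice kinase domain construct.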

Row | SMILES | thermal shift delta Tm (LOC_OS02G45750-cb003) | thermal shift delta Tm (LOC_OS02G54510-cb004) | thermal shift delta Tm (LOC_OS03G04050-cb001) | thermal shift delta Tm (LOC_OS03G12390-cb001) | thermal shift delta Tm (LOC_OS03G27990-cb004) | thermal shift delta Tm (LOC_OS03G50450-cb001) | thermal shift delta Tm (LOC_OS03G50810-cb003) | thermal shift delta Tm (LOC_OS04G35114-cb001) | thermal shift delta Tm (LOC_OS04G38480-cb003) | thermal shift delta Tm (LOC_OS04G41100-cb001) | thermal shift delta Tm (LOC_OS04G57630-cb004) | thermal shift delta Tm (LOC_OS05G07850-cb002) | thermal shift delta Tm (LOC_OS05G16824-cb004) | thermal shift delta Tm (LOC_OS05G28520-cb001) | thermal shift delta Tm (LOC_OS05G30820-cb001) | thermal shift delta Tm (LOC_OS05G43570-cb004) | thermal shift delta Tm (LOC_OS06G16330-cb003) | thermal shift delta Tm (LOC_OS06G22820-cb001) | thermal shift delta Tm (LOC_OS07G06570-cb004) | thermal shift delta Tm (LOC_OS07G07230-cb001)
1 | O=C(O)c1ccc2c(c1)nc(Nc1cccc(Cl)c1)c1ccncc12 [Silmitasertib (CX-4945)] | 1.82 °C | 1.5 °C | 0.25 °C | 4.4 °C | 4.14 °C | 0.83 °C | 1.55 °C | 6.87 °C | 1.13 °C | 0.77 °C | 0.56 °C | 8.41 °C | 3.01 °C | 0.57 °C | 0.68 °C | 0.46 °C | 3.05 °C | 0.65 °C | 1.59 °C | 0.82 °C
2 | c1cncc(CN2CCC(n3ncc4c(N5CCOCC5)nc(-c5ccc6[nH]ccc6c5)nc43)CC2)c1 | 0.03 °C | -0.13 °C | 0.22 °C | -0.05 °C | 0.01 °C | 0.14 °C | 0.65 °C | 0.3 °C | 0.67 °C | 0.58 °C | 0.55 °C | 0.6 °C | -2.75 °C | 0.6 °C | 0.62 °C | -0.19 °C | -0.3 °C | 0.42 °C | 0.64 °C | 0.16 °C
3 | Cc1ccc(S(=O)(=O)/C=C/C#N)cc1 | -0.28 °C | 1.4 °C | 0.67 °C | -0.03 °C | -0.15 °C | 0.08 °C | -1.25 °C | 0.08 °C | 0.47 °C | -0.67 °C | 2.48 °C | 7.56 °C | -14.7 °C | 0.54 °C | -0.01 °C | -0.14 °C | -0.31 °C | 0.01 °C | 1.13 °C | -0.21 °C
